Assay results published in the supplement of paper PMC8728848.
The entries come from a sample that favours the strongest signals as a whole.

Experiments:
Assay in all cases: glycan array binding signal (z-score within array); higher = stronger binding
Settings in all cases: glycan notation: IUPAC condensed, linker removed
[1] = biological target: GlcNAc(b1-3)Gal(b1-4)GlcNAc(b1-3)Gal(b1-4)GlcNAc(b1-3)Gal(b1-4)GlcNAc(b1-2)Man(a1-3)[GlcNAc(b1-3)Gal(b1-4)GlcNAc(b1-3)Gal(b1-4)GlcNAc(b1-3)Gal(b1-4)GlcNAc(b1-2)Man(a1-6)]Man(b1-4)GlcNAc(b1-4)GlcNAc
In short: (§1)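 Negative Z-scores can be read as non-binding. The Z-score is calculated within each array and then averaged across arrays of one protein sequence at different concentrations or buffers and across linkers. Arrays, 3228 in all, were curated from the Consortium for Functional Glycomics database and kept only where the protein sequence was available.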

Kdn(a2-3)Gal(b1-3)GalNAc = biological target: Kdn(a2-3)Gal(b1-3)GalNAc
In short: as §1

[2] = biological target: Man(a1-2)Man(a1-2)Man(a1-3)Man
In short: as §1

[3] = biological target: Man(a1-3)[Man(a1-6)]Man(b1-4)GlcNAc(b1-4)[Fuc(a1-6)]GlcNAc
In short: as §1

[4] = biological target: Neu5Ac(a2-3)Gal(b1-3)[Neu5Ac(a2-6)]GalNAc
In short: as §1

[5] = biological target: Neu5Ac(a2-3)Gal(b1-3)]Neu5Ac(a2-3)Gal(b1-4)]GlcNAc
In short: as §1

[6] = biological target: Neu5Ac(a2-3)Gal(b1-4)GlcNAc(b1-2)Man(a1-3)[Neu5Ac(a2-3)Gal(b1-4)GlcNAc(b1-2)Man(a1-6)]Man(b1-4)GlcNAc(b1-4)[Fuc(a1-6)]GlcNAc
In short: as §1

[7] = biological target: Neu5Ac(a2-3)Gal(b1-4)GlcNAc(b1-2)[Neu5Ac(a2-3)Gal(b1-4)GlcNAc(b1-4)]Man(a1-3)[GlcNAc(b1-4)][Neu5Ac(a2-3)Gal(b1-4)GlcNAc(b1-2)[Neu5Ac(a2-3)Gal(b1-4)GlcNAc(b1-6)]Man(a1-6)]Man(b1-4)GlcNAc(b1-4)GlcNAc
In short: as §1

[8] = biological target: Neu5Ac(a2-3)Gal(b1-4)GlcNAc(b1-2)[Neu5Ac(a2-3)Gal(b1-4)GlcNAc(b1-4)]Man(a1-3)[GlcNAc(b1-4)][Neu5Ac(a2-3)Gal(b1-4)GlcNAc(b1-4)Man(a1-6)]Man(b1-4)GlcNAc(b1-4)GlcNAc
In short: as §1

[9] = biological target: Neu5Ac(a2-3)Gal(b1-4)GlcNAc(b1-6)GalNAc
In short: as §1

[10] = biological target: Neu5Ac(a2-3)Gal(b1-4)[Fuc(a1-3)]GlcNAc
In short: as §1

[11] = biological target: Neu5Ac(a2-3)Gal(b1-4)[Fuc(a1-3)]GlcNAc(b1-3)GalNAc
In short: as §1

[12] = biological target: Neu5Ac(a2-3)Gal6S(b1-4)GlcNAc
In short: as §1

[13] = biological target: Neu5Ac(a2-6)Gal(b1-4)GlcNAc(b1-2)Man(a1-3)Man(b1-4)GlcNAc(b1-4)GlcNAc
In short: as §1

[14] = biological target: Neu5Ac(a2-6)Gal(b1-4)GlcNAc(b1-3)Gal(b1-4)GlcNAc(b1-3)Gal(b1-4)GlcNAc(b1-2)Man(a1-3)[Neu5Ac(a2-6)Gal(b1-4)GlcNAc(b1-3)Gal(b1-4)GlcNAc(b1-3)Gal(b1-4)GlcNAc(b1-2)Man(a1-6)]GalNAc
In short: as §1

[15] = biological target: Neu5Ac(a2-6)Gal(b1-4)GlcNAc(b1-6)[Gal(b1-3)]GalNAc
In short: as §1

[16] = biological target: Neu5Ac(a2-6)Gal(b1-4)GlcNAc6S
In short: as §1

[17] = biological target: Neu5Ac(a2-6)GlcNAc(b1-4)GlcNAc
In short: as §1

[18] = biological target: Neu5Ac(a2-8)Neu5Ac(a2-3)Gal(b1-3)GalNAc(b1-4)[Neu5Ac(a2-3)]Gal(b1-4)Glc
In short: as §1

[19] = biological target: Neu5Ac(a2-8)Neu5Ac(a2-3)[Gal(b1-3)GalNAc(b1-4)]Gal(b1-4)Glc
In short: as §1

[20] = biological target: Neu5Gc(a2-8)Neu5Gc(a2-3)Gal(b1-4)GlcNAc
In short: as §1

[21] = biological target: Neu5Gc(a2-8)Neu5Gc(a2-6)Gal(b1-4)GlcNAc
In short: as §1

B1: Erv41-EDTA (Saccharomyces cerevisiae), Q04651 (protein)
chain: MKFLVNVALVFMVVYISYIYAAAPEHHHHHHDYDIPTTENLYFQGAMGYIDQQYVVDSQVRDTVQINMDIYVNTKCDWLQINVRDQTMDRKLVLEELQLEEMPFFIPYDTKVNDINEIITPELDEILGEAIPAEFREKLDTRSFFDESDPNKAHLPEFNGCHVFGSIPVNRVSGELQITAKSLGYVASRKAPLEELKFNHVINEFSFGDFYPYIDNPLDNTAQFNQDEPLTTYVYYTSVVPTLFKKLGAEVDTNQYSVNDYRYLYKDVAAKGDKMPGIFFKYNFEPLSIVVSDVRL
glycan array binding signal (z-score) [1]: 0.272
glycan array binding signal (z-score) (Kdn(a2-3)Gal(b1-3)GalNAc): 0.349
glycan array binding signal (z-score) [2]: -0.638
glycan array binding signal (z-score) [3]: -0.081
glycan array binding signal (z-score) [4]: -0.609
glycan array binding signal (z-score) [5]: -0.585
glycan array binding signal (z-score) [6]: 2.09
glycan array binding signal (z-score) [7]: 1.18
glycan array binding signal (z-score) [8]: -0.72
glycan array binding signal (z-score) [9]: -0.767
glycan array binding signal (z-score) [10]: 0.162
glycan array binding signal (z-score) [11]: 1.5
glycan array binding signal (z-score) [12]: 0.025
glycan array binding signal (z-score) [13]: 1.97
glycan array binding signal (z-score) [14]: 2.65
glycan array binding signal (z-score) [15]: 0.134
glycan array binding signal (z-score) [16]: -0.865
glycan array binding signal (z-score) [17]: 0.004
glycan array binding signal (z-score) [18]: -0.348
glycan array binding signal (z-score) [19]: 1.35
glycan array binding signal (z-score) [20]: 0.393
glycan array binding signal (z-score) [21]: 1.14
